Among the test systems are HCT-15 colon; HT29 colon; SNB-75 CNS; SNB-19 CNS; U251 CNS; PC-3 prostate; SK-MEL-5 melanoma; UACC-62 melanoma; LOX IMVI melanoma; SK-MEL-28 melanoma; SK-MEL-2 melanoma; EKVX NSCLC; SN12C renal; UO-31 renal; TK-10 renal; ACHN renal; CAKI-1 renal; CCRF-CEM leukemia; MOLT-4 leukemia.
Common to all, as to experiment: NCI-60 one-dose screen, 48 h (100 = growth as untreated, 0 = no growth, -100 = all killed)
Common to all, as to conditions: 10 µM unless noted

This is part of a sample that, as a whole, favours compounds with a hit. Of some 83,000 tested, about 20% had one in any assay.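 Compound tested at a single concentration for 48 hours in 96-well plates; a percent growth value below 10 was scored as active.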 A number with no mark means an inactive call. Calls of active or inactive are those of the source.

Turning to `NS(=O)(=O)c1ccc(CCN2C(=O)C=CC2=O)cc1`, the growth in the assay on HCT-15 colon was 99.3%; in the assay with HT29 colon, 97.2%; with SNB-75 CNS it was 99.3%; in the assay with SNB-19 CNS, 107%; in the assay with U251 CNS it was 104%; with PC-3 prostate, 100%. Also, the growth was 104% with SK-MEL-5 melanoma; 104% in the assay on UACC-62 melanoma; 97% in the assay on LOX IMVI melanoma; 107% in the assay with SK-MEL-28 melanoma; 98.2% with SK-MEL-2 melanoma; 102% in the assay on EKVX NSCLC. The growth in the assay on SN12C renal was 110%; in the assay with UO-31 renal it was 84.5%; with TK-10 renal, 89.7%; with ACHN renal, 102%; in the assay with CAKI-1 renal it was 94.8%; in the assay with CCRF-CEM leukemia it was 99%. For the same compound, in the assay with MOLT-4 leukemia, the growth is 97.4%.
On to `CC(=O)CCC(=O)OCc1cc(=O)c(O)co1`, for which the growth is 98.2% with HCT-15 colon; 101% with HT29 colon; 104% in the assay on SNB-75 CNS; 104% in the assay with SNB-19 CNS; 107% in the assay with U251 CNS; 98.7% in the assay on PC-3 prostate. For the same compound, the growth is 105% in the assay with SK-MEL-5 melanoma; 103% in the assay with UACC-62 melanoma; 94.6% with LOX IMVI melanoma; 98.1% with SK-MEL-28 melanoma; 113% in the assay on SK-MEL-2 melanoma; 109% in the assay with EKVX NSCLC. Also, the growth with SN12C renal is 104%; in the assay on UO-31 renal, 97.1%; in the assay on TK-10 renal it was 98.5%; in the assay on ACHN renal it was 101%; in the assay with CAKI-1 renal, 102%; with CCRF-CEM leukemia, 98%. The growth in the assay with MOLT-4 leukemia is 102%.
Turning to `CC(=O)N1c2ccccc2NC2=C(C(=O)NC2(C)C)C1c1ccco1` (configuration not stated), the growth with HCT-15 colon is 93.1%; with HT29 colon, 92.5%; with SNB-75 CNS, 73.5%; with SNB-19 CNS, 81.2%; in the assay with U251 CNS, 96.5%; in the assay on PC-3 prostate, 54.6%. In addition, the growth with SK-MEL-5 melanoma is 64.6%; in the assay on UACC-62 melanoma, 66.5%; with LOX IMVI melanoma, 86.4%; in the assay on SK-MEL-28 melanoma, 75.2%; in the assay with SK-MEL-2 melanoma, 84.2%; with EKVX NSCLC, 95.8%. Also, the growth is 99.1% in the assay on SN12C renal; 85.2% with UO-31 renal; 98.4% with TK-10 renal; 107% with ACHN renal; 90.3% in the assay on CAKI-1 renal; 80.6% with CCRF-CEM leukemia. Also, the growth in the assay on MOLT-4 leukemia is 96.5%.
For `CC(=O)c1cc2c(N)c(C(=O)Nc3cccc4ccncc34)sc2nc1C`, the growth with HCT-15 colon is 87.1%; in the assay on HT29 colon, 104%; with SNB-75 CNS, 97.7%; in the assay on SNB-19 CNS it was 95.4%; in the assay on U251 CNS it was 101%; in the assay with PC-3 prostate, 80.7%. Besides, the growth was 64.7% in the assay on SK-MEL-5 melanoma; 69.9% with UACC-62 melanoma; 102% with LOX IMVI melanoma; 91.1% in the assay on SK-MEL-28 melanoma; 78% in the assay on SK-MEL-2 melanoma; 91.5% in the assay on EKVX NSCLC. Besides, the growth in the assay with SN12C renal is 99.9%; in the assay with UO-31 renal, 88.2%; with TK-10 renal, 99%; in the assay on ACHN renal, 102%; with CAKI-1 renal, 93.1%; with CCRF-CEM leukemia it was 101%. In the assay on MOLT-4 leukemia, the growth is 88.7%.
As to `Nc1n[nH]c2cccc(C#Cc3cccc(C(=O)Nc4cc(CN5CCOCC5)cc(C(F)(F)F)c4)c3)c12`, the growth in the assay on HCT-15 colon was 31.8%; in the assay with HT29 colon, 18%; with SNB-75 CNS, 44.1%; in the assay on SNB-19 CNS it was 66.7%; in the assay on U251 CNS it was 51%; with PC-3 prostate, 36.9%. In addition, the growth in the assay with SK-MEL-5 melanoma was 29%; in the assay with UACC-62 melanoma, 11.7%; with LOX IMVI melanoma it was 7.72% (active); in the assay with SK-MEL-28 melanoma it was 14.6%; with SK-MEL-2 melanoma, 4.06% (active); with EKVX NSCLC it was 60.6%. Further, the growth was 39.1% with SN12C renal; 17.6% in the assay on UO-31 renal; 67.7% in the assay on TK-10 renal; 27% in the assay on ACHN renal; 48.8% in the assay on CAKI-1 renal; 19.4% in the assay on CCRF-CEM leukemia. The growth in the assay with MOLT-4 leukemia was 23.8%.
For the compound `CNCCOc1nc2c3cnccc3cc(-c3cc(OC)c(OC)c(OC)c3)c2c2ccncc12`, the growth is -6.39% (active) in the assay on HCT-15 colon; -39.9% (active) in the assay with HT29 colon; -64.6% (active) in the assay with SNB-75 CNS; -8.3% (active) in the assay on SNB-19 CNS; -17.1% (active) in the assay on U251 CNS; -13.4% (active) with PC-3 prostate. In addition, the growth was -97.7% (active) in the assay with SK-MEL-5 melanoma; -62.1% (active) in the assay with UACC-62 melanoma; -46.8% (active) in the assay with LOX IMVI melanoma; -71.6% (active) in the assay with SK-MEL-28 melanoma; -77.5% (active) in the assay with SK-MEL-2 melanoma; -45.9% (active) in the assay on EKVX NSCLC. For the same compound, the growth was -36.9% (active) with SN12C renal; -42.7% (active) with UO-31 renal; -34.2% (active) with TK-10 renal; -73.8% (active) in the assay on ACHN renal; -31% (active) in the assay with CAKI-1 renal; -13.1% (active) with CCRF-CEM leukemia. Moreover, in the assay with MOLT-4 leukemia, the growth was -15.1% (active).
Turning to `O=C(Nc1ccc(NC(=O)c2cc(=O)[nH]c3ccccc23)cc1)Nc1cccc(Cl)c1`, the growth with HCT-15 colon was 103%; in the assay with HT29 colon, 88.4%; in the assay with SNB-75 CNS, 74.4%; in the assay with SNB-19 CNS, 95.2%; with U251 CNS, 89.4%; with PC-3 prostate, 76.5%. Also, the growth with SK-MEL-5 melanoma is 92.9%; in the assay on UACC-62 melanoma, 84.6%; with LOX IMVI melanoma, 87.7%; in the assay with SK-MEL-28 melanoma, 109%; in the assay with SK-MEL-2 melanoma, 101%; with EKVX NSCLC, 85.2%. Further, the growth in the assay with SN12C renal was 88.8%; in the assay on UO-31 renal it was 65.3%; with TK-10 renal, 90.2%; in the assay with ACHN renal it was 97.6%; with CAKI-1 renal, 78.1%; in the assay on CCRF-CEM leukemia, 77.1%. In addition, in the assay on MOLT-4 leukemia, the growth is 79.7%.
For the compound `N/C(=N\C(N)=N\c1nc2ccccc2s1)c1cnccn1`, the growth in the assay on HCT-15 colon is 11.6%; with HT29 colon it was 24.1%; in the assay with SNB-75 CNS it was 35.8%; in the assay with SNB-19 CNS it was 37.4%; with U251 CNS, 35.1%; in the assay on PC-3 prostate it was 31.1%. Also, the growth with SK-MEL-5 melanoma is -48.5% (active); in the assay on UACC-62 melanoma it was -20.8% (active); with LOX IMVI melanoma, 15.1%; with SK-MEL-28 melanoma, 21.6%; with SK-MEL-2 melanoma, 3% (active); in the assay on EKVX NSCLC, 48%. Also, the growth with SN12C renal was 36.7%; in the assay with UO-31 renal, -12.9% (active); with TK-10 renal, 37.9%; in the assay with ACHN renal, 26.2%; in the assay with CAKI-1 renal, 15.5%; in the assay on CCRF-CEM leukemia, 14.6%. Also, the growth in the assay with MOLT-4 leukemia was 8.63% (active).

(Values after PubChem BioAssay (NCI).)
